# In the library only some 4.1% were active in any assay of this set; here they are far more common.
# DAX1 inh-1: NR0B1 (DAX1) inhibition | P51843 | HEK293 Gal4-DAX1 luciferase reporter, luminescence | inhibition, % at 6.75 µM | 0.99% of 340,000 active | AID 504766;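 active means inhibition above the mean over all tested compounds plus 3 SD, cut at about 4.2% in these data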;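 further: 0% = DAX1-transfected cells with DMSO and 100% = empty-vector control cells with DMSO; inhibition shows as a rise in luminescence from relieved DAX1 repression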
# ssDAF-12 act: activators of S. stercoralis DAF-12 nuclear receptor; HEK293 ssDAF-12/GRIP1 lit1-tk-luc reporter, luminescence; % of 3 µM dafachronic acid response; activation, % at 6.8 µM; 1% of 370,000 active; AID 652126;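 active means activation above the mean over all tested compounds plus 3 SD, cut at about 0.9% in these data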;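 further: 0% = DMSO-only wells and 100% = 3 µM delta7-dafachronic acid wells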
# hgDAF12 agonist: activates the H. glycines DAF-12 receptor ligand-binding domain. HEK293 GAL4-hgDAF12 UAS-luciferase reporter, agonist luminescence; normalized to butyrate control. activation, % at 6.8 µM. 1.8% of 370,000 active;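 active means activation above a cutoff set at the mean of all screened compounds plus 3 SD, cut at about 10% in these data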;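 further: 0% = DMSO wells and 100% = sodium butyrate wells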
# hcDAF12 agonist: activates DAF-12 receptor from parasite H. contortus; HEK293 hcDAF-12 lit1-tk-luc reporter, luminescence; 0% DMSO, 100% Δ7-dafachronic acid; activation, % at 6.8 µM; 1.4% of 370,000 active;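 active means activation above the mean of all tested compounds plus 3 SD, cut at about 5.5% in these data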;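 further: 100% = response to 3 µM Δ7-dafachronic acid high control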
# DAX1 inh-2: blocks DAX1 repression of SF-1 activated StAR promoter | HEK293T StAR-luciferase reporter, SF-1/DAX-1 repression relief | inhibition, % at 6.8 µM | 1.1% of 370,000 active | AID 652010;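 active means inhibition above the mean over all tested compounds plus 3 SD, cut at about 3.6% in these data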;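 further: 0% = DAX-1 cells with DMSO and 100% = cells lacking DAX-1 with DMSO; higher inhibition means more luminescence from relief of DAX-1 repression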
# LXRb hcDAF ctr: LXR-beta agonism as hcDAF-12 counter-screen | shares compounds with hcDAF12 agonist | HEK293 Gal4-LXR tk-luc reporter, luminescence, 24 h; normalized: DMSO 0%, positive control 100% | activation, % at 6.8 µM | 3,400 tested, under 10 active | AID 743027;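 active means mean percent activation of the reporter above a cutoff set as the average over tested compounds plus their standard deviation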
# Target sequence (P55055 whole entry, looked up, the tested form may be a part): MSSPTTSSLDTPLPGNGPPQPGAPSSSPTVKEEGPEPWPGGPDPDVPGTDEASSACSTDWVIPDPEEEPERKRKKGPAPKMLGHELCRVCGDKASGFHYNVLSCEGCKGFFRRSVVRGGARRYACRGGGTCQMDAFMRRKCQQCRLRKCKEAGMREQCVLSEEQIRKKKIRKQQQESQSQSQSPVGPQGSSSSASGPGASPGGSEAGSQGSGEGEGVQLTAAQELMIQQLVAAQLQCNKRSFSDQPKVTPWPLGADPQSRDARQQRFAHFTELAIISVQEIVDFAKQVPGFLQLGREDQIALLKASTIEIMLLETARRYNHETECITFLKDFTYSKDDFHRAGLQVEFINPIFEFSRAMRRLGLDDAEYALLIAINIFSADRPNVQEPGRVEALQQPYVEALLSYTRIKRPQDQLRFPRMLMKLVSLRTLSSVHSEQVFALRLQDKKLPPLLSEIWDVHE
# hcDAF12 ag: hcDAF-12 agonism, confirmation assay. activation, % at 6.8 µM. shares compounds with hcDAF12 agonist. 61% of 3,400 active. AID 743032. HEK293 hcDAF-12 lit1-tk-luc reporter, luminescence; % of Δ7-dafachronic acid response;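 active means mean activation across triplicate tests above the threshold derived from the earlier primary screen, cut at about 5.5% in these data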;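 further: 0% = DMSO only wells and 100% = 3 µM Δ7-dafachronic acid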
# Active calls of the source: *; . = not tested or not shown.
SMILES,DAX1 inh-1,ssDAF-12 act,hgDAF12 agonist,hcDAF12 agonist,DAX1 inh-2,LXRb hcDAF ctr,hcDAF12 ag
O=S(=O)(c1cccs1)N1CCCc2nc(-c3ccccc3)ccc21,.,-1,1,0,1,.,.
COc1ccccc1NC(=O)c1oc2ccccc2c1C,3,2.2*,9,7.0*,-1,0,6.7*
COc1ccccc1CN=c1c([N+](=O)[O-])nn(-c2ccc3c(c2)OCCO3)n1O,2,0,11*,9.0*,3,0,3
CN(C(=O)c1ccc2nc(N)sc2c1)c1ccccc1,-1,-1,-1,-1,0,.,.
O=C(NC(=S)Nc1ccccc1N1CCCC1)c1ccco1,.,0,5,7.6*,0,0,5
O=C(NC(=S)Nc1ccccc1N1CCCCC1)c1ccco1,-2,-1,0,1,0,.,.
COc1ccc(-n2nc3cc(C)c(N)cc3n2)cc1Cl,2,0,0,2,0,.,.
CN(C(=O)c1ccccc1)c1nc2ccccc2s1,0,0,13*,6.8*,2,1,6.2*
CC(=O)c1ccc(NC(=O)c2onc(C)c2Cl)cc1,0,0,9,7.8*,3,1,6.4*
C=CCn1c(SCC(=O)OC(C)C)nnc1-c1ccc(C)cc1,.,-1,0,0,-1,.,.
CC(=O)Nc1ccc2nc(NC(=O)c3ccco3)sc2c1,2,0,10,6.7*,2,1,10.0*
O=[N+]([O-])c1nn(-c2ccc3c(c2)OCCO3)n(O)c1=NCc1ccccc1Cl,2,0,7,1,2,.,.
CCOC(=O)C1=C(C(=O)OCC)C2N(Cc3ccc(C#N)cc3)c3ccccc3[C@@]23C[C@@H](C(=O)OC)N(S(=O)(=O)c2ccccc2C)C3=N1 (stereo not given in full),.,0,1,-2,1,.,.
C=CCOc1ccc(C(c2c(C(=O)O)[nH]c3ccccc23)c2c(C(=O)O)[nH]c3ccccc23)cc1,2,0,3,7.5*,0,0,7.6*
N#Cc1ccccc1NC(=O)c1ccc2c(Cl)c3c(nc2c1)CCCC3,3,-1,4,0,1,.,.
Cc1cc2nn(-c3ccc(Cl)cc3)nc2cc1N,2,1.0*,10,9.7*,2,1,13*
O=C(NC(=S)Nc1nc2ccccc2s1)c1ccco1,3,2.2*,13*,11*,2,1,12*
Cc1ccc(S(=O)(=O)N2CC3=C(c4ccccc4)CC4(C)C(=O)C(C)(C)CC4=C3C2)cc1 (stereo not given),.,-1,0,1,0,.,.
Cc1ccc(C(=O)Nc2ccn(Cc3ccc(F)cc3)n2)o1,2,0,2,6.9*,1,0,3
Cc1noc(C(=O)Nc2ccc3c(c2)OCO3)c1Cl,2,1,8,6.7*,3,0,5
O=C(Nc1nc(-c2ccncc2)cs1)c1ccco1,1,-1,5,1,1,.,.
Cc1cccc(C)c1-n1nnnc1C1(C)CN(S(C)(=O)=O)CC(=O)N1Cc1ccc(F)cc1 (stereo not given),.,-1,0,-2,-1,.,.
O=C(Cc1ccc(-c2ccccc2)cc1)Nc1ccccn1,0,0,10,2,0,.,.
O=C(Nc1ccsc1C(=O)O)c1ccc(Cl)cc1,2,3.0*,10,9.1*,2,1,12*
CC(=O)c1c(CC(=O)O)[nH]n(-c2nc3ccccc3s2)c1=O,1,0,7,6.6*,2,0,5
SMILES,DAX1 inh-1,ssDAF-12 act,hgDAF12 agonist,hcDAF12 agonist,DAX1 inh-2,LXRb hcDAF ctr,hcDAF12 ag
COc1ccc(-c2ncncc2-c2ccccc2)c(O)c1,1,-1,3,-2,0,.,.
Cc1ccc(-n2nc3ccc(N)cc3n2)cc1,1,0.9*,7,13*,3.7*,2,6.7*
O=C(NC1CCCC1)[C@@H]1CCCN1C(=O)[C@@H](NS(=O)(=O)c1ccc(F)cc1F)C1CCCCC1,.,-1,0,-1,-1,.,.
COc1ccc(/C=C2/CN(Cc3ccc(OC)cc3OC)C3=N[C@H](c4ccccc4)CC(=O)N32)cc1,.,-1,0,-3,-1,.,.
Fc1ccc(N/N=C/c2ccncc2)c(F)c1,0,-1,4,-1,2,.,.
O=C1CNC(=S)N1c1nc2ccccc2s1,1,0,5,6.8*,1,0,8.0*
CCOC(=O)CCCNC(=O)O[C@@H]1CC[C@@]23CCCN2C(=O)CCC[C@H]3C1,.,0,0,-1,.,.,.
O=C(NC(=S)Nc1nc(-c2ccccc2)cs1)c1cccs1,0,0,3,8.2*,0,0,5
CC1CCCC(=NNc2ccc3ccccc3n2)C1 (stereo not given),3,0,3,6.7*,1,0,3
CCCOc1ccc(C(=O)NC(=S)Nc2nc3ccccc3s2)cc1,1,0,2,6.9*,1,0,7.6*
O=[N+]([O-])c1ccc(Nc2nc(Cl)nc(NCCO)n2)cc1,-1,1,2,6.8*,2,0,5
COC(=O)[C@]12C[C@H](CC(=O)N3CCCCC3)C(=O)N(Cc3ccc4c(c3)OCO4)C1=C[C@H](C(C)(C)C)O[C@@H]2C,.,-1,-1,0,0,.,.
O=C(Nc1ccsc1C(=O)O)c1cccc(Oc2ccccc2)c1,0,0,13*,7.8*,2,1,7.3*
CC(=O)Nc1sc(N/N=C\c2cccc(Cl)c2)nc1-c1cccs1,1,-1,5,8.4*,1,0,7.8*
O=C(c1cc(-c2ccccc2)on1)N1CCC(Oc2cccnc2)CC1,.,-2,2,-2,-2,.,.
O=C(NC(=S)Nc1nc(-c2ccccc2)cs1)c1ccco1,1,0,-1,7.0*,0,0,7.3*
CC1CCC/C(=N\NS(=O)(=O)c2ccccc2)C1 (stereo not given),0,-2,1,-1,0,.,.
CCCCN1CCN(C(=O)C2CCCN(C(=O)c3ccc4c(c3)NC(=O)CS4)C2)CC1 (stereo not given),.,-1,5,-2,0,.,.
O=C(NC(=S)Nc1cccc2cccnc12)c1cccs1,-1,-1,0,6.6*,-1,0,4
CCOc1ccc(-n2nc3cc(C)c(N)cc3n2)cc1,4,1.8*,12*,7.5*,2,2,8.8*

# Screening results: PubChem, The Scripps Research Institute Molecular Screening Center
